PubChem BioAssay (NCATS)
Inconclusive results are not listed. The source made the active and inactive calls. The call rests on the fitted dose curve; in most records, active means well fitted inhibition curve with a large enough effect; inconclusive means small, poorly fitted or top-dose-only effect; inactive means flat fitted curve, though single readings scatter.

Key:
Assay in all cases: qHTS profiling for inhibitors of Plasmodium falciparum proliferation (AID 504749); further: nearly all actives have a fitted effect of over 60% in size
Details in all cases: P. falciparum in erythrocytes, SYBR Green DNA, 72 h; series mostly up to 12.8 µM
3D7 = test system: 3D7
How it was run: (§1)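 Parasite proliferation within erythrocytes, 72 h exposure. Endpoint: SYBR Green I fluorescence after overnight lysis at room temperature. Controls: 0.29 uM artemisinin, DMSO.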

ATS189 = test system: ATS189
How it was run: as §1

CP185 = test system: CP185
How it was run: as §1

CP191 = test system: CP191
How it was run: as §1

CP192 = test system: CP192
How it was run: as §1

CP194 = test system: CP194
How it was run: as §1

CP203 = test system: CP203
How it was run: as §1

CP211 = test system: CP211
How it was run: as §1

CP215 = test system: CP215
How it was run: as §1

CP247 = test system: CP247
How it was run: as §1

CP262 = test system: CP262
How it was run: as §1

CP269 = test system: CP269
How it was run: as §1

CP291 = test system: CP291
How it was run: as §1

CP305 = test system: CP305
How it was run: as §1

CP325 = test system: CP325
How it was run: as §1

DIV17 = test system: DIV17
How it was run: as §1

DIV30 = test system: DIV30
How it was run: as §1

PC15 = test system: PC15
How it was run: as §1

TAB113 = test system: TAB113
How it was run: as §1

TAB165 = test system: TAB165
How it was run: as §1

Measured: Potency
Potency means the concentration at half of the fitted maximal effect.

CCN[C@@H]1CN(CCCOC)S(=O)(=O)c2sc(S(N)(=O)=O)cc21
inactive: all assays above

Cc1ccc2c(c1)c1c3n2CCN[C@H]3CCC1
active: DIV17 12 µM
not listed: ATS189 | CP194 | CP203 | DIV30 | PC15 | TAB165
inactive: all other assays above

Cc1onc(-c2ccccc2Cl)c1C(=O)N[C@H]1C(=O)N2[C@H]1SC(C)(C)[C@H]2C(=O)O
inactive: all assays above

CC[C@](C)(CN(C)C)OC(=O)c1ccccc1
not listed: CP203
inactive: all other assays above

CC(C)(C)NC[C@@H](O)COc1ccccc1C1CCCC1
active: ATS189 3.16 µM | CP185 3.16 µM | CP192 6.42 µM | CP194 5.73 µM | CP203 3.22 µM | CP215 4.55 µM | CP269 5.73 µM | CP291 4.05 µM | CP325 4.55 µM | DIV17 3.22 µM | DIV30 5.73 µM | PC15 2.51 µM | TAB113 3.98 µM | TAB165 3.55 µM

Cc1ccsc1/C=C\C1=NCCCN1C
inactive: all assays above

CO[C@@H]1C[C@H](O[C@H]2[C@@H](C)[C@H](O[C@@H]3O[C@@H](C)C[C@@H](N(C)C)[C@@H]3OC(C)=O)[C@H](C)C[C@]3(CO3)C(=O)[C@H](C)[C@H](OC(C)=O)[C@H](C)[C@H](C)OC(=O)[C@@H]2C)O[C@H](C)[C@@H]1OC(C)=O
not listed: CP262
inactive: all other assays above

C[C@H](O)Cn1cnc2c1c(=O)n(C)c(=O)n2C
inactive: all assays above

CCC(=O)OCC(=O)[C@@]1(OC(=O)CC)[C@H](C)C[C@@H]2[C@@H]3[C@H]([C@@H](O)C[C@@]21C)[C@]1(C)C=CC(=O)C=C1C[C@@H]3Cl
active: TAB165 3.98 µM
inactive: CP185 | CP192 | CP194 | CP211 | CP262

C#C[C@]1(O)CC[C@@H]2[C@H]3CCC4=CCCC[C@@H]4[C@@H]3CC[C@@]21C
inactive: all assays above

C[C@H](CCC(=O)O)[C@H]1CC[C@@H]2[C@@H]3[C@@H](O)C[C@H]4C[C@@H](O)CC[C@@]4(C)[C@H]3CC[C@@]21C
inactive: all assays above
